Source: PubChem BioAssay (NCI)
This is part of a sample that, as a whole, favours compounds with a hit. Of some 79,000 tested, about 15% had one in any assay. Rule as the data show it: active = growth inhibition above about 70%; inactive = the rest.

Key:
[1] = NCI Yeast Anticancer Drug Screen. Data for the rad50 strain (AID 155);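 also: 0% = growth of vehicle-only cultures of the same strain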; settings: S. cerevisiae rad50 strain growth inhibition; at 50.0 µM; active compounds read high
Method in brief: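 Growth of the mutant yeast was measured after compound exposure and referenced to vehicle-treated cultures.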

[2] = NCI Yeast Anticancer Drug Screen. Data for the mec2-1 strain (AID 157); settings: S. cerevisiae mec2-1 strain, at 50.0 µM, active compounds read high
Method in brief: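 Yeast mec2-1 mutant treated with compound. Readout: growth inhibition vs vehicle controls.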

[3] = NCI Yeast Anticancer Drug Screen. Data for the sgs1 mgt1 strain (AID 161);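 also: 0% = growth of cultures given vehicle only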; settings: S. cerevisiae sgs1 mgt1 strain, at 50.0 µM, active compounds read high
Method in brief: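 Inhibition of yeast growth, normalised to vehicle-treated controls, is reported for a strain bearing genetic alterations in DNA damage repair.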

[4] = NCI Yeast Anticancer Drug Screen. Data for the cln2 rad14 strain (AID 165);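 also: 0% = growth equal to vehicle treated cultures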; settings: S. cerevisiae cln2 rad14 strain, at 50.0 µM, active compounds read high
Method in brief: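 cln2 rad14 yeast strain; compound exposure; growth inhibition read vs vehicle controls.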

[5] = NCI Yeast Anticancer Drug Screen. Data for the bub3 strain (AID 167); settings: S. cerevisiae bub3 mutant strain, at 50.0 µM, active compounds read high
Method in brief: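 Whole-cell yeast assay. The mutant strain was incubated with compounds, and growth inhibition was determined by comparison with vehicle-treated cells.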

[6] = NCI Yeast Anticancer Drug Screen. Data for the mlh1 rad18 strain (AID 175); settings: S. cerevisiae mlh1 rad18 strain growth inhibition; at 50.0 µM; active compounds read high
Method in brief: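 Yeast w/ defined DNA-repair lesions; compound exposure; growth vs vehicle controls → % inhibition.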

Measured: growth inhibition

CCOC(=O)Nc1ccc(F)cc1F
inactive: [1] -62.1% | [2] -10.6% | [3] -2.75% | [4] -10.5% | [5] 8.65% | [6] 14.4%

CSCSCC(CO)NC(=O)/C=C\c1ccccc1 (stereo not drawn)
inactive: [1] -0.7% | [2] -4.05% | [3] 7.15% | [4] -21.7% | [5] 4% | [6] 3.5%

S=C(N/N=C/c1ccc(Cl)cc1Cl)NC1CCc2ccccc21 (stereo not drawn)
inactive: [1] -12.3% | [2] 20.5% | [3] -9.7% | [4] -33.8% | [5] -7.95% | [6] -9.25%

CC(c1ccccc1)/[N+]([O-])=C/c1ccccc1 (stereo not drawn)
inactive: [1] -31.7% | [2] -33.4% | [3] -46% | [4] -6.7% | [5] -57.2% | [6] -21.6%

Cc1nn(C(=O)c2ccc(Cl)cc2)c2c1C(c1ccco1)SC(N)=N2 (stereo not drawn)
inactive: [1] -28.6% | [2] -17.5% | [3] -8.8% | [4] -17.9% | [5] -18.1% | [6] -14.8%

CCN(CC)CCOC(=O)c1c(C)c(C)cc(C)c1C
inactive: [1] -17.4% | [2] -5.45% | [3] -6.45% | [4] -29.5% | [5] -8.3% | [6] -7.7%

ClC(Cl)C1OCCOCCO1
inactive: [1] -16.1% | [2] -9.65% | [3] -9.9% | [4] -57.8% | [5] -0.35% | [6] -5.8%

O=C1c2ccccc2C(=O)N1CCCSc1ccccc1
inactive: [1] -10.2% | [2] -12.7% | [3] -21.9% | [4] -15.6% | [5] -32.4% | [6] -33.9%

COc1cc(CNC(=O)CCCCCCCCCCSSCCCCCCCCCCC(=O)NCc2ccc(O)c(OC)c2)ccc1O
inactive: [1] -20.4% | [2] -32.8% | [3] -22.9% | [4] 5.9% | [5] -13.3% | [6] -24.8%

CC(=O)NC1C(OCC(=O)NCCNc2ccc([N+](=O)[O-])c3[nH]c4ccccc4c(=O)c23)C(O)C(CO)OC1(C)OCc1ccccc1 (stereo not drawn)
inactive: [1] -3.9% | [2] -39.9% | [3] -25.6% | [4] 8.65% | [5] -18.4% | [6] -3.4%

CCc1nnc(N)o1
inactive: [1] -14.8% | [2] 1.9% | [3] 0.95% | [4] -2.5% | [5] -13.7% | [6] -14.2%

COc1ccc(C(O)C(c2ccc(OCc3ccccc3)cc2)c2ccc(OCc3ccccc3)cc2)cc1 (stereo not drawn)
inactive: [1] 1.05% | [2] -27.9% | [3] -5.15% | [4] -4.25% | [5] -29.2% | [6] -22.4%

C=C1C(=O)O[C@@H]2/C=C(\C)CC/C=C(/COC(C)=O)C[C@@H](OC(C)=O)[C@@H]12
inactive: [1] 7.4% | [2] -28.2% | [3] 20.1% | [4] 0.35% | [5] -1.4% | [6] -30.1%

CCN=C(C#N)NCC
inactive: [1] 19.2% | [2] -3.75% | [3] 20.9% | [4] 16.6% | [5] 25.2% | [6] 29.8%

CCOC(=O)C1CC(=O)C=C2CCCCC21 (stereo not drawn)
inactive: [1] -4.05% | [2] -27.7% | [3] -7.55% | [4] 5.35% | [5] -30.1% | [6] 13.4%

CCOC(=O)C(CCN(C)C)(CCN(C)C)c1ccccc1
inactive: [1] -6.3% | [2] -2.75% | [3] 21.6% | [4] -30.2% | [5] -13% | [6] -2.75%

C/C=C/c1ccc(OCC)c(OC)c1
inactive: [1] 24.4% | [2] 6.25% | [3] 12.3% | [4] -8.8% | [5] -17.2% | [6] 16.3%

CCOC(=O)C(C)(C)Oc1ccc2c(-c3ccccc3)cc(=O)oc2c1
inactive: [1] -9.15% | [2] -8.4% | [3] 0.15% | [4] -13.1% | [5] -19.8% | [6] -25.6%
